# From PubChem
# CF NFkB inh: cystic fibrosis NF-kB activation inhibition | 0.86% of 360,000 active | KKLEB NF-kB-GFP reporter, PAF-induced, GFP fluorescence overnight | AID 588850 | inhibition, % at 5 µM;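 active = at least 50% inhibition at 5 µM, scaled per plate between neutral and stimulator controls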;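 note: PAF is a Pseudomonas aeruginosa culture filtrate used as stimulus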
# TWEAK Fn14 block: inhibitors of TWEAK-Fn14 interaction signaling | AID 1159606 | inhibition, % at 10 µM | 2% of 360,000 active | TWEAK-stimulated Fn14 reporter cells, luciferase luminescence, 8 h; in the data active = inhibition above about 50%
# KKLEB cytotox: reduces viability of KKLEB cystic fibrosis airway cells; KKLEB CF airway cells viability, ATPlite luminescence, overnight; stronger effect = lower value; cells stimulated with P. aeruginosa culture filtrate; activity change (cytotoxicity), % at 5 µM; 0.36% of 360,000 active;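 active = corrected activity change at or below -50% at 5 µM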
# TROY NFkB inh: TROY signaling inhibition. Q293 LMP1-TROYcd NF-kB luciferase reporter, 4 h. inhibition, % at 10 µM. 0.98% of 360,000 active. AID 1347056;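 active = compounds whose plate-normalised and pattern-corrected inhibition of the luciferase reporter signal at the single screening dose is 50% or more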
# HIF-2a block: HIF-2a inhibition. 786-0 RCC cells HIF-2a reporter, luciferase luminescence, overnight. inhibition, % at 18.8 µM. AID 624352. 0.72% of 360,000 active;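 active = inhibition of the luminescence signal of 40% or more relative to plate controls, in a single-dose primary screen at 18.75 µM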
# Peg3 prom inh: Peg3 promoter activity inhibition. HeLa PEG-Prom luciferase reporter, luminescence, overnight. AID 588405. 1.7% of 360,000 active. inhibition, % at 20 µM;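 active = inhibition of at least 50% at 20 µM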
# A number is an active result; n = inactive; x = no result given. Sampled rows, rich in hits. Any-hit rate of the full collection: about 4%.
SMILES,CF NFkB inh,TWEAK Fn14 block,KKLEB cytotox,TROY NFkB inh,HIF-2a block,Peg3 prom inh
CCCC(=O)NC(NC(=S)Nc1ccc(N=Nc2ccccc2)cc1)C(Cl)(Cl)Cl (configuration not stated),n,75.9,n,n,n,n
CC(C)(C)C(=O)c1c(N)[nH]c(C(=O)c2ccccc2)c1-c1ccc(Cl)cc1,x,n,x,n,n,x
C=CCc1cccc2cc(C(=O)Nc3ccc(CC(=O)O)cc3)c(=O)oc12,n,n,n,n,64,n
COc1ccc(NC(=O)C(c2cc3c(cc2[N+](=O)[O-])OCO3)N(C)C)cc1 (configuration not stated),n,n,n,n,n,n
CCOc1ccc(NC(=O)CN2C(=O)NC(C)(c3ccc4c(c3)OCCCO4)C2=O)cc1OCC (configuration not stated),n,n,n,n,n,n
CC(=O)c1cccc(CN2CCN(CCC(C)C)C(CCO)C2)c1 (configuration not stated),n,n,n,n,n,n
COc1ccc(/C=C/C(=O)c2ccc3c(c2)OCO3)cc1OC,n,n,n,n,n,n
Cn1c(NC(=O)c2cccnc2)nc2ccccc21,n,n,n,n,n,n
COc1ccccc1N1CCN(C(=O)c2sc3nc(C)nc(N4CCN(c5ccccn5)CC4)c3c2C)CC1,n,n,n,n,n,n
CCN(CC)CCOC(=O)c1ccc(N/C=C(/C#N)c2nc(-c3ccc(OC)cc3)cs2)cc1,n,n,n,n,n,n
O=C(CSc1ccc(-c2ccc(F)cc2)nn1)NCC1CCCO1 (configuration not stated),n,n,n,n,n,n
O=C1/C(=C/c2cccc([N+](=O)[O-])c2)CSc2ccc(Cl)cc21,n,n,n,n,n,n
O=C1C(Cl)=C(NC(=O)c2ccccc2)C(=O)C(Cl)=C1NC(=O)c1ccccc1,52,n,n,n,72,103
Cc1c(C=O)c(=O)n(-c2ccccc2)n1-c1ccccc1,n,n,n,n,n,n
O=C(CCl)Nc1ccc(S(=O)(=O)NC2=NCCCCC2)cc1,n,n,n,n,n,n
CNC(=O)c1c(O)c2cccc3c2n(c1=O)CC3,n,53,n,x,n,n
CC(C)CCNC(=O)CN(C(=O)CCC(=O)Nc1nccs1)c1ccc2c(c1)OCCO2,n,78.3,n,68.9,n,n
CC1CCN(CCCNC(=O)c2cc3c(Cl)nc4ccccc4c3s2)CC1,n,n,n,n,n,53
